# An excerpt weighted towards active compounds, which were near 4.1% of everything screened.
# ALR inh: inhibitors of human ALR sulfhydryl oxidase, primary screen, biochemical, H2O2 detection, HRP-luminol luminescence, single point; FAD-linked sulfhydryl oxidase ALR (Homo sapiens), P55789; purified ALR, DTT oxidation; inhibition, % (no concentration beside the values); 290,000 compounds, 3.8% hits; AID 485317, 2010;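 active = mean replicate inhibition above about 79%, with every replicate also reaching it, limit read from the data; inconclusive = only one of the two criteria met; inactive = mean below limit and not every replicate reaching it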
# Target sequence (P55789 whole entry, looked up): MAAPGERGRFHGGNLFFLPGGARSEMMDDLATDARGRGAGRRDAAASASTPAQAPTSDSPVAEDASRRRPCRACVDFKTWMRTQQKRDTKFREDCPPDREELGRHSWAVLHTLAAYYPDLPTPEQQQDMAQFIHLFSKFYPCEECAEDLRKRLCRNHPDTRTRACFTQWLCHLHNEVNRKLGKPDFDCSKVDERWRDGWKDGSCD
# PfM18AAP inh-1: PfM18AAP inhibitors, malaria aminopeptidase, primary screen, biochemical, QFRET, recombinant enzyme. M18 aspartyl aminopeptidase (Plasmodium falciparum 3D7). H-Glu-NHMec fluorogenic cleavage. inhibition, % at 7.35 µM. 290,000 compounds, 1.2% hits. AID 1822, 2009;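 active = inhibition above the campaign mean inhibition over all tested compounds plus 3 SD, cut at about 28% in these data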;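 also: 0% = plate median of test compound wells and 100% = 2 mM ZnCl2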
# IDE inh: human IDE inhibitors in live cells, primary screen, fluorescence polarization, HEK cells, FAbetaB substrate; FAbetaB cleavage; inhibition, % at 5.59 µM; 320,000 compounds, 0.41% hits; AID 434962, 2010;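 active = percent inhibition above the average of all tested compounds plus 3 SD, set per screening campaign, cut at about 16% in these data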;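 also: IDE supplied by intact live HEK cells; FP after avidin binding of uncleaved biotin substrate so inhibition keeps polarization high; 0% = DMSO wells and 100% = 60 µM reference IDE inhibitor Ii1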
# IDE act: human IDE activators in live cells, primary screen, fluorescence polarization, HEK cells, FAbeta-B substrate. FAbeta-B cleavage; 0% vehicle, 100% cell-free pure enzyme wells. activation, % at 5.96 µM. 340,000 compounds, 0.073% hits;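 active = activation above the mean of all tested compounds plus 3 SD, set per screening campaign, cut at about 17% in these data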
# PolyA inhibitor: polyadenylation inhibitors in yeast reporter cells, primary screen, luminescence, S. cerevisiae. S. cerevisiae SKY197-pL101 polyadenylation reporter, beta-gal luminescence; efflux-impaired pdr1/pdr3 knockout yeast; score 100 = 6 SD above DMSO. activity score, % at 12 µM. 300,000 compounds, 0.02% hits. AID 1875, 2009;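 active = lowest replicate activity score at least 50, where 100 means six control SD above control mean; inconclusive = lowest score under 50 but half or more replicates reach 50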;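 also: yeast exposed to compound for 9 h at 30 °C; higher score means more reporter readthrough which indicates perturbed polyadenylation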
# CaV13 FRET inh: Primary screen for inhibitors of IQ motif and Ca2+-dependent inactivation inhibitor domain binding in CACNA1D, Förster resonance energy transfer in living cells, … | inhibition, % at 12.3 µM | AID 743397 | 340,000 compounds, 0.098% hits | HEK cells, CFP/YFP FRET ICDI-IQ, plate reader, 10 min; percent FRET-ratio fall versus neutral wells;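 active = mean replicate inhibition of at least 30% and at least 1% of replicates passing that level; inconclusive = only one of the two criteria is met; inactive = neither criterion is met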;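 also: 0% = median of the neutral control wells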
# PfM18AAP inh-2: PfM18AAP inhibitors, malaria aminopeptidase, confirmation, biochemical, QFRET, recombinant enzyme, triplicate. shares compounds with PfM18AAP inh-1. H-Glu-NHMec fluorogenic cleavage. inhibition, % at 7.35 µM. 2,400 compounds, 28% hits;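 active = mean inhibition over replicate wells above the hit cutoff set for the earlier primary screen, cut at about 29% in these data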;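 also: 0% = median of test compound wells and 100% = 2 mM ZnCl2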
# CTSL1 counter: cathepsin L1 inhibitors, retest, confirmation, counter-screen for PFM18AAP inhibitor project, biochemical, QFRET, triplicate; shares compounds with PfM18AAP inh-1; purified cathepsin L1, Z-Leu-Arg-MCA fluorescence; inhibition, % at 5.96 µM; 2,400 tested, under 10 active; AID 2178, 2009;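 active = average inhibition across replicates above the hit cutoff set in the earlier primary screen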;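 also: 0% = median of test compound wells and 100% = Z-Phe-Ala-diazomethylketone 1 µM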
# Target sequence (P07711 whole entry, looked up): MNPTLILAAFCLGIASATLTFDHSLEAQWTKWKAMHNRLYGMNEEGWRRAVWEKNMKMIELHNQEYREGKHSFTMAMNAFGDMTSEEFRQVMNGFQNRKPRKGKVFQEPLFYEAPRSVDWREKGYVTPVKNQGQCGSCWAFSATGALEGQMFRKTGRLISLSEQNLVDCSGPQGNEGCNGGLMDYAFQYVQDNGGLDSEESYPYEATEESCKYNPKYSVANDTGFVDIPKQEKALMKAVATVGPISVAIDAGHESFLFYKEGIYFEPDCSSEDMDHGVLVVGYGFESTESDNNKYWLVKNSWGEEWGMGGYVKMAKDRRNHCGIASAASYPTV
# IDE inh confirm: human IDE inhibitors in live cells, confirmation, fluorescence polarization, HEK cells, FAbetaB substrate | shares compounds with IDE inh | FAbetaB cleavage | inhibition, % at 5.59 µM | 1,200 compounds, 51% hits;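 active = mean inhibition across triplicate wells above the cutoff set by the earlier primary insulin-degrading enzyme screen, cut at about 16% in these data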;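 also: 0% = DMSO wells and 100% = 60 µM reference IDE inhibitor Ii1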
# HEK293 tox: cytotoxicity in HEK cells, cytotoxicity control for IDE inhibitor project, cell-based, luminescence | shares compounds with IDE inh | HEK293 cytotoxicity, ATP luminescence | inhibition, % at 5.59 µM | 1,200 compounds, 28% hits; in the data active = inhibition above about 22%;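 also: 0% = vehicle wells and 100% = reference cytotoxic drug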
# An asterisk follows results filed as active; ? = inconclusive; . = no result given.
SMILES,ALR inh,PfM18AAP inh-1,IDE inh,IDE act,PolyA inhibitor,CaV13 FRET inh,IDE inh confirm,HEK293 tox,others
CN1CCN(C2=C(Cl)C(=O)C(c3cnc(N4CCCCC4)s3)=C(Cl)C2=O)CC1,17.6,11.8,22.6*,2.7,7.6,.,-3.2,119.4*,
Cc1ccc2nc(-c3ccc(NC(=O)c4ccco4)cc3)[nH]c2c1,0.2,0.9,16.8*,-24.2,-8.2,-6.4,14.3,10.1,
O=C(NC(=S)Nc1ccc(O)cc1)C1CCCC1,.,.,-5.6,-0.8,.,-3.7,.,.,
O=C(O)c1ccc(COc2ccccc2/C=C2\NC(=O)N(Cc3ccccc3)C2=O)cc1,7.4,-1.8,-3.2,1.8,9.7,-7.0,.,.,
Cc1ccc(S(=O)(=O)/N=C2/NC(=O)/C(=C/c3cc([N+](=O)[O-])ccc3O)S2)cc1,28.6,30.5*,57.7*,-44.6,-33.3,-10.5,80.0*,5.0,
O=C(C[C@H]1C/C=C\CC[C@H](Cc2ccc(F)cc2)C(=O)OC[C@@H](Cc2c[nH]c3ccccc23)NC1=O)NCCO,-11.6,.,0.5,6.6,.,-5.6,.,.,
Cc1cccc(N2CCN(C(=O)c3cccc(N4CCCC4=O)c3)CC2)c1C,-5.4,-1.5,18.6*,-17.7,-8.5,-14.6,12.3,11.7,
COCCN1CC(CNC(=O)c2cc(COc3ccc(C)c(C)c3)on2)CC1=O (stereo not drawn),-2.2,-4.3,16.9*,-14.5,-2.6,-7.4,7.0,11.3,
O=c1[nH]c(CSc2ncnc3sccc23)nc2ccccc12,-3.7,-14.1,7.3,-1.4,7.1,-2.1,.,.,
Cc1cccc(Cl)c1NC(=O)N1CCN(c2ccnc3cc(Cl)ccc23)CC1,.,-3.4,23.8*,-23.7,14.6,-11.6,11.2,21.2,
O=C(NCc1ccccc1)[C@@H]1CCCN1C(=O)[C@H]1CCCN1C(=O)c1ccccc1Cl,.,.,.,.,.,-6.0,.,.,
O=C(O)CSCC(=O)N1CCN(c2ccnc3cc(Cl)ccc23)CC1,-2.8,-2.1,29.8*,-14.5,16.3,.,5.6,6.3,
CCC(=NNc1ccc([N+](=O)[O-])cc1[N+](=O)[O-])c1ccccc1,.,.,.,.,.,-3.6,.,.,
S=C(NCc1ccco1)N1CCN(c2nc(-c3ccccc3)cs2)CC1,7.4,-1.6,17.6*,-9.3,1.1,.,7.0,10.2,
CCN1CCSc2ccc(C(=O)NCc3cccc(Br)c3)cc21,17.6,3.9,-1.4,-2.2,-5.7,-4.0,.,.,
CS(=O)(=O)c1cccc(C(=O)Nc2ccc(-c3nc4ccccc4[nH]3)cc2)c1,?,4.8,27.9*,-17.3,1.6,-4.0,8.1,36.1*,
C=CCn1c(O)c(N=NC(=S)Nc2ccc(OC)cc2)c2ccccc21,-5.5,5.2,16.8*,4.2,-5.4,-5.0,-1.1,56.6*,
CC(=O)NS(=O)(=O)c1ccc2sc(C)nc2c1,-9.2,22.0,7.7,1.2,13.1,-4.7,.,.,PfM18AAP inh-2=-31.7;CTSL1 counter=0.5
Cc1cccc(C)c1NC(=O)CNC(=O)c1cccnc1,-2.7,-18.1,-6.1,1.9,-6.3,.,.,.,
COc1cc(/C=C2/C(=O)N(c3ccc(Br)cc3)N=C2C)cc([N+](=O)[O-])c1O,-9.1,6.0,-1.6,.,2.6,.,.,.,
COc1ccc2nc(NC(=O)CSc3ccccc3)sc2c1,-47.6,-0.2,3.1,3.6,20.9,.,.,.,
CCCCCC1(C)NC(=S)N(c2ccccc2)N1 (stereo not drawn),-2.8,14.8,0.6,3.2,-1.4,-4.1,.,.,
COc1ccc(CC(=O)NCC(=O)N=Nc2c(O)[nH]c3ccccc23)cc1,1.0,7.9,5.9,-4.1,10.1,-5.6,.,.,
COc1ccc2c(c1OC)C(=O)OC2Nc1nc(-c2cc3ccccc3oc2=O)cs1 (stereo not drawn),.,9.0,-3.0,5.4,-0.3,-6.9,.,.,
COc1ccc(-n2c(=S)[nH]c3cc(C(=O)NCCCN4CCOCC4)ccc3c2=O)cc1OC,5.6,4.4,3.2,2.9,-19.4,-7.0,.,.,
SMILES,ALR inh,PfM18AAP inh-1,IDE inh,IDE act,PolyA inhibitor,CaV13 FRET inh,IDE inh confirm,HEK293 tox,others
C=CCN1C(=O)/C(=C\c2ccc(OC(=O)c3ccco3)c(OC)c2)SC1=S,-2.7,11.4,32.5*,-77.2,-10.5,-5.5,143.3*,10.6,
Cc1cc(C)c2c(=O)n(CC(=O)NCCCN3CCOCC3)sc2n1,45.9,54.0*,21.5*,-59.3,0.7,.,20.2*,3.5,PfM18AAP inh-2=32.0*;CTSL1 counter=0.4
CNC(=S)N1CCN(S(=O)(=O)c2ccc3ccccc3c2)CC1,-0.4,-13.1,1.8,2.5,-0.3,-4.2,.,.,
COc1ccc(C(=O)c2sc3nc(-c4ccccc4)ccc3c2N)cc1,-1.6,6.9,21.5*,-33.8,.,.,19.5*,13.4,
NC(N)=N/N=C/c1ccc(Cl)cc1Cl,6.2,2.5,23.0*,-8.5,0.3,-4.7,4.0,24.9*,
O=C(O)C12CC3CC(C1)CC(n1ncc(NCc4ccccc4)c(Cl)c1=O)(C3)C2,2.8,-2.1,9.0,-8.9,11.9,14.6,.,.,
O=C(N/N=C/c1cc(Cl)cc([N+](=O)[O-])c1O)c1cccc(S(=O)(=O)N2CCOCC2)c1,.,.,.,0.6,.,-4.3,.,.,
COc1ccccc1CNC(=O)CCS(=O)(=O)c1ccc2c(c1)CC(C)N2C(=O)C1CC1 (stereo not drawn),-2.0,2.1,2.5,3.5,4.1,-14.4,.,.,
Cc1cc(C)c2c(=O)n(CC(=O)NCCCN3CCN(c4ccccc4F)CC3)sc2n1,.,46.5*,39.1*,.,9.6,.,10.8,114.5*,PfM18AAP inh-2=-9.1;CTSL1 counter=0.2
Nc1c(C(=O)NCCc2ccccc2)sc2nc(N3CCOCC3)c3c(c12)CCCC3,.,37.4*,17.2*,-18.4,-10.1,-5.4,0.1,28.5*,PfM18AAP inh-2=-17.2;CTSL1 counter=-3.4
CCCN1CCc2c(sc(NC(=S)NC(=O)c3ccccc3)c2C#N)C1,-7.1,10.9,38.6*,-33.1,-18.9,16.1,9.4,12.9,

# High-throughput results: PubChem, several laboratories
